# Test results published in paper PMC5540273 (PLoS ONE, 2017).
# What was measured:
# Conditions in all cases: concentration: 1 μM, replicates: in singlicate; n = 1
# [1] = test system: TNNI3K
# [2] = test system: T1, TRKA
# T1 construct: gene NTRK1
# [3] = test system: TRKB
# [4] = test system: T2, TRKC
# T2 construct: gene NTRK3
# [5] = test system: TRPM6
# [6] = test system: TSSK1B
# [7] = test system: TSSK3
# [8] = test system: TTK
# [9] = test system: TXK
# [10] = test system: TYK2(JH1domain-catalytic)
# [11] = test system: TYK2(JH2domain-pseudokinase)
# [12] = test system: TYRO3
# [13] = test system: ULK1
# [14] = test system: ULK2
# [15] = test system: ULK3
# [16] = test system: T3, VEGFR2
# T3 construct: gene KDR
# [17] = test system: T4, VPS34
# T4 construct: gene PIK3C3
# [18] = test system: VRK2
# [19] = test system: WEE1
# [20] = test system: WEE2
# 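Also: KINOMEscan kinase panel screen.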
SMILES,%Inh [1] [%],%Inh [2] [%],%Inh [3] [%],%Inh [4] [%],%Inh [5] [%],%Inh [6] [%],%Inh [7] [%],%Inh [8] [%],%Inh [9] [%],%Inh [10] [%],%Inh [11] [%],%Inh [12] [%],%Inh [13] [%],%Inh [14] [%],%Inh [15] [%],%Inh [16] [%],%Inh [17] [%],%Inh [18] [%],%Inh [19] [%],%Inh [20] [%]
N#CC1(c2cccc(C(=O)Nc3cccc(Oc4ccc5nc(NC(=O)C6CC6)sc5n4)c3)c2)CC1,90.5,0,7,0,12,0,0,9,86,0,0,53,0,0,0,99.7,0,19,0,5
CC(C)(C)c1ccc(C(=O)Nc2cn3cc(-n4ccnc4)ccc3n2)cc1,2,0,0,0,0,0,0,1,0,22,11,0,0,14,10,0,39,0,0,36
CN(C)CCNS(=O)(=O)c1ccc(-c2ccnc3[nH]ccc23)cc1 [GSK977620],3,93.4,63,54,0,58,15,50,91,46,26,3,73,0,27,0,57,0,35,0
CN(c1ccc(NC(=O)N2CCN(CCCN3CCOCC3)CC2)cc1)c1ccnc(Nc2ccc(CS(C)(=O)=O)cc2)n1.Cl [GW830899],5,0,0,0,0,3,0,26,38,31,22,8,0,0,0,52,0,0,3,79
COc1cccc(-c2nc(-c3ccccc3)[nH]c2-c2ccncc2)c1 [SB-610250],0,0,0,22,10,10,4,16,14,18,93.1,0,8,0,28,0,0,43,9,0
Cn1cc(-c2ccc3c(c2)CCN3C(=O)Cc2cc(F)cc(F)c2F)c2c(N)ncnc21 [GSK2634140],0,36,0,38,8,0,8,0,13,11,44,0,14,0,4,0,16,27,0,14
Nc1ncnc2scc(-c3ccc(NC(=O)Cc4cc(F)ccc4F)cc3)c12.O=C(O)C(F)(F)F [SB-731254-M],0,62,72,71,31,0,0,0,8,2,0,0,11,1,34,80,0,0,0,0
Cc1cccc(Nc2nc(NCCN)ncc2C(N)=O)c1 [GSK1292139],0,72,57,43,44,38,55,36,11,44,95.8,0,64,78,41,3,0,18,0,26
COc1cccc(CC(=O)N2CCc3cc(-c4cn(C)c5ncnc(N)c45)ccc32)c1 [GSK2608899],0,75,28,52,0,29,30,0,0,0,39,0,5,5,17,64,0,0,0,0
CSc1ccc(NC2=C(c3ccc(Cl)cc3)C(=O)NC2=O)cc1 [SB-317658],2,5,0,0,0,3,0,6,23,0,0,0,19,0,12,0,22,13,5,0
Cc1ccc(C)c(NC(=O)Nc2ccc(C)c(-c3ccc(C(=O)Nc4ccncc4)cc3)c2)c1 [GSK1398473],59,0,0,0,2,17,2,13,25,0,4,20,10,0,15,3,0,0,12,12
COc1cccc(NC(=O)NCCNc2ccnc(Nc3ccc(F)cc3)n2)c1 [GSK1379879],0,0,31,38,21,0,14,0,4,33,48,0,13,0,26,0,0,0,31,6
Cc1cc(-c2ccnc(Nc3cccc(C#N)c3)n2)cc(C)c1O [GSK1440913],25,78,9,39,0,5,7,54,35,60,99.4,23,1,0,54,6,70,3,0,2
COc1ccc(NC(=O)c2ccoc2)cc1-c1ccc(C(=O)NCC2CC2)cc1 [GW810437],1,15,26,21,0,0,32,0,0,61,34,12,34,28,41,0,11,0,7,13
Nc1cccc(-c2ccc3c(N)n[nH]c3c2)c1 [GSK2193613],0,35,40,19,0,0,8,21,3,13,0,0,6,0,3,0,21,30,5,10
COc1ccc(C)c(Nc2ccnc(Nc3ccc(-c4cnc[nH]4)cc3)n2)c1.Cl [GW784041],100,0,0,0,0,10,0,15,15,44,0,44,0,0,6,0,54,0,0,8
Nc1ncc(-c2ccc3nccc(-c4ccncc4)c3c2)cc1S(=O)(=O)N1CCCCC1 [GSK1693850],1,99,0,0,0,0,7,21,0,4,12,0,0,0,10,18,95.5,2,0,0
CCNC(=O)/C=C/c1n[nH]c2cc(Sc3ccccc3C(=O)NC)ccc12,22,34,0,0,0,19,13,0,0,0,0,0,10,36,1,99.9,0,14,14,0
c1ccc(Oc2ccc(Nc3ccnc4cc(-c5ccc(CN6CCCCC6)o5)ccc34)cc2)nc1 [GW567143],1,98.7,18,27,42,6,19,28,0,16,17,26,0,0,15,24,0,14,8,13
CC(C)NCC(Cc1ccccc1)NC(=O)c1cc(Br)c(-c2ccnc3[nH]ccc23)s1.Cl.Cl (stereo not shown) [GSK1383281],0,75,64,52,0,32,2,58,79,53,22,0,0,0,1,33,0,2,6,0
CCNc1nccc(-c2c(-c3ccc(F)cc3)ncn2C2CCN(C)CC2)n1,0,0,0,0,0,0,0,7,0,0,0,26,0,0,0,0,0,0,0,0

SMILES,%Inh [1] [%],%Inh [2] [%],%Inh [3] [%],%Inh [4] [%],%Inh [5] [%],%Inh [6] [%],%Inh [7] [%],%Inh [8] [%],%Inh [9] [%],%Inh [10] [%],%Inh [11] [%],%Inh [12] [%],%Inh [13] [%],%Inh [14] [%],%Inh [15] [%],%Inh [16] [%],%Inh [17] [%],%Inh [18] [%],%Inh [19] [%],%Inh [20] [%]
O=C(Nc1n[nH]c2nc(-c3cccc(O)c3)ccc12)C1CC1 [SB-711805],0,4,19,24,3,0,0,14,0,18,0,0,0,10,7,16,23,0,0,0
O=C(Nc1n[nH]c2nc(-c3ccccc3)ccc12)C1CC1 [SB-708999],11,1,0,24,0,0,16,0,5,33,29,6,11,3,9,0,14,47,0,0
Cl.Cl.NCC(NC(=O)c1cc(-c2cccnc2)c(-c2ccnc3[nH]ccc23)s1)c1ccccc1 (stereo not shown) [GSK1323434],26,31,40,48,34,14,19,4,0,28,37,0,4,0,0,0,45,15,8,13
O=C1NC(=O)C(c2ccccc2Cl)=C1Nc1cccc(Cl)c1 [SB-342409],98.7,0,0,9,13,100,8,0,33,12,29,0,36,0,24,0,0,12,0,6
CS(=O)(=O)c1cccc(CNc2nc(Nc3ccc4c(c3)CCC(=O)N4)ncc2C(F)(F)F)c1,0,98,92.9,73,0,0,0,99.6,0,89,0,0,69,70,66,68,0,0,0,0
Fc1cc(Cl)ccc1Nc1ccnc2cc(-c3ccc(CN4CCSCC4)o3)ccc12 [GW560106],10,72,28,0,3,0,14,13,82,19,52,61,0,0,15,65,0,29,0,2
COC(=O)Nc1nc2cc(Oc3ccc(NC(=O)Nc4cccc(SC)c4)cc3)ccc2[nH]1.Cl [GW697999],81,81,82,90,0,0,11,4,0,10,20,0,14,0,21,77,18,26,28,11
Cl.O=C(Nc1ccc(Oc2ccc3[nH]c(NC(=O)c4ccco4)nc3c2)cc1)Nc1cc(C(F)(F)F)ccc1F [GW683134],87,98.9,98.3,97.4,1,0,6,0,16,16,24,42,24,0,32,78,0,15,0,0
CN(c1ccc2c(c1)nc(NCc1ccccc1)n2C)c1ccnc(Nc2ccc(CS(C)(=O)=O)cc2)n1.Cl [GW811603],0,78,77,55,0,0,37,16,78,40,0,0,0,16,9,99.5,40,100,0,29
Fc1cc(Cl)ccc1Nc1ccnc2cc(-c3ccc(CN4CCOCC4)o3)ccc12 [GW560109],7,42,41,35,35,21,3,21,86,18,29,83,15,8,34,82,0,27,0,0
COc1cc(Nc2ccnc3cc(-c4ccncc4)ccc23)cc(OC)c1OC.Cl [GW494610],14,38,7,37,16,0,22,0,92.8,17,18,89,100,0,15,0,0,19,0,18
Cc1ccc(O)cc1Nc1ccnc2ccc(C(C)(C)C)cc12 [GW856805],6,37,42,11,21,1,0,17,98.9,54,38,15,56,30,51,54,51,20,9,18
Cl.N#CCc1ccc(Nc2nccc(Nc3ccc(Oc4ccccc4)cc3)n2)cc1 [GW639905],0,0,39,34,29,6,10,11,36,40,72,36,23,0,15,0,0,24,0,0
CNc1nccc(-c2ccc3c(N)n[nH]c3c2)n1 [GSK2206003],0,52,23,3,0,0,21,37,11,46,89,0,42,41,9,31,15,18,9,7
CN(c1ccc(F)c(NC(=O)c2cccc(OC(C)(C)C#N)c2Cl)c1)c1ccc2nc(NC(=O)C3CC3)sc2n1,36,6,0,11,9,24,2,6,5,11,0,14,2,0,4,91.9,0,0,0,17
COc1cc(Nc2nccc(N3CCC(NS(=O)(=O)c4ccc(NC(C)=O)cc4)CC3)n2)cc(OC)c1OC [GSK1379825],40,100,27,15,0,12,25,1,51,75,84,76,21,11,97.4,0,34,0,75,0
CCOc1nccc(-c2c(-c3ccc(F)cc3)ncn2C2CCNCC2)n1 [SB-249175],4,47,21,18,18,0,34,0,10,45,36,15,28,34,26,13,24,51,0,18
CCn1cnc2c(NCc3ccccc3)ncnc21 [SKF-96418],0,0,0,11,15,0,0,16,2,0,30,0,0,38,0,0,33,16,0,0
CN(C)c1ncnc2nc[nH]c12 [SKF-31736],0,0,0,28,30,0,4,0,0,0,26,0,14,42,21,5,47,38,0,0
CN(c1ccc(NC(=O)Nc2cccc(Cl)c2)cc1)c1ccnc(N)n1.Cl [GW830707],19,57,45,89,0,3,0,0,0,0,0,0,5,17,0,97.4,0,0,4,0
